The source of these data is PubChem BioAssay (NCATS).

Results filed as inconclusive are left out. Activity calls are given as the source filed them. Unless noted, calls come from the whole dose curve; as a rule, active = well fitted curve in the direction sought with a large enough effect; inconclusive = small, poorly fitted or top-dose-only effect, or another doubt; inactive = no such curve, though single readings can be large; an effect the other way counts as inactive or inconclusive. Where a SMILES comes first, the peptide text is derived from it. [ ]: non-standard residue; d: D form. Dip = N[C@H](C(=O)O)C(c1ccccc1)c1ccccc1

Experiment [1] is described as follows: Primary qHTS for inhibitors of nuclear receptor binding SET domain protein 2 (NSD2) in an isogenic RCH-ACV NSD2 p.E1099K mutant (9B) (AID 1645876). Note: nearly all actives have a fitted effect of over 70% in size. Note: potency is the fitted concentration of half-maximal effect.
Experiment [2] is described as follows: Primary qHTS for inhibitors of nuclear receptor binding SET domain protein 2 (NSD2) in an RCH-ACV wild type WT cells (2C) (AID 1645877). Note: nearly all actives have a fitted effect of over 70% in size. Note: potency is the fitted concentration of half-maximal effect. For orientation: Quantitative high-throughput screening tests each substance at several concentrations.
Experiment [3] concerns the target Catechol O-methyltransferase (Homo sapiens) (UniProt P21964). Kind of experiment: Confirmatory Screen for Target Class Profiling of Small Molecule Inhibitors of Methyltransferases (AID 1745852; calls by dose curve; note: potency is the fitted concentration of half-maximal effect; for activity change, negative = inhibition: % is set by controls: 0 for no effect and ±100 for the full control effect). As to conditions: MTase-Glo luminescence, SAH detection, recombinant enzyme; measured here: COMT max response; stronger effect = lower value.
Experiment [4] addresses Guanidinoacetate N-methyltransferase (Homo sapiens) (UniProt Q14353). Described as above. As to conditions: MTase-Glo luminescence, SAH detection, recombinant enzyme; activity change, negative = inhibition: at 57.3 µM (top of the series) unless noted.
Experiment [5] deals with Nicotinamide N-methyltransferase (Homo sapiens) (UniProt P40261). The experiment is described as above. As to conditions: MTase-Glo luminescence, SAH detection, recombinant enzyme; measured here: NNMT max response; stronger effect = lower value.
For experiment [6], the target named is Phenylethanolamine N-methyltransferase (Homo sapiens) (UniProt P11086). Described as above. To be noted: MTase-Glo luminescence, SAH detection, recombinant enzyme; measured here: PNMT max response; stronger effect = lower value.
Experiment [7] deals with Glutathione peroxidase 1 (Homo sapiens) (UniProt P07203). Put plainly: Primary qHTS Assay for Inhibitors of Recombinant Selenoprotein Glutathione Peroxidase 1 (GPX1) (AID 1845191). Note: nearly all actives have a fitted effect of over 65% in size. The procedure, abridged: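 10 nM GPX1 + cpd, 30 min RT; start w/ 1 mM GSH, 0.5 mM cumene hydroperoxide, 0.5 mM NADPH, 100 nM GR, 0.01% BSA; buffer 50 mM Tris-HCl pH 7.5, 2 mM EDTA, 150 mM NaCl; Fl 340/450, 0 & 15 min.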

Experiment [8] has as its target Phospholipid hydroperoxide glutathione peroxidase GPX4 (Homo sapiens) (UniProt P36969). Put plainly: Primary qHTS Assay for Inhibitors of Recombinant Selenoprotein Glutathione Peroxidase 4 (GPX4) (AID 1845192). For activity change, negative = inhibition: % is set by controls: 0 for no effect and ±100 for the full control effect. Note: nearly all actives have a fitted effect of over 65% in size. Note: potency is the fitted concentration of half-maximal effect. In outline: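 NADPH consumption, followed by fluorescence at 340/450 nm between 0 and 15 min, reports GPX4 activity via coupled glutathione reductase (100 nM). Enzyme 200 nM was pre-exposed to compound 30 min; 0.5 mM cumene hydroperoxide and 1 mM GSH served as substrates.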

Experiment [9] can be described thus: NCATS anti-infectives library activity on HEK293 viability as a counter-qHTS vs the C. elegans viability qHTS (AID 1745854). Note: % is set by controls: 0 for no effect and ±100 for the full control effect. The procedure, abridged: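 Compounds were acoustically plated (several concentrations, 1:5, final up to 41.7 uM), then 1500 HEK293 cells added per well and incubated 24 hr at 37C, 5% CO2. CellTiter-Glo was added and luminescence read after 10 min.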

The nature of experiment [10]: qHTS drug screen for cell cycle checkpoint inhibitors in PARPi-resistant BRCA-mutant ovarian cancer cell lines. (AID 1963452; calls by dose curve). To be noted: PEO1/OlaR viability, CellTiter-Glo luminescence, 96 h, stronger effect = lower value. The procedure, abridged:
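PEO1, PEO4 and PEO1/OlaR ovarian cancer cells, 600 per well, exposed 96 h at 37C to a dilution series. Viability read by CellTiter-Glo luminescence, normalized to DMSO and empty wells; activity summarized as Z-AUC.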

Experiment [11] can be described thus: NCATS anti-infectives library activity on the primary C. elegans qHTS viability assay (AID 1745855; calls by dose curve). The procedure, abridged: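 Viability read-out is GFP fluorescence of PE254-GFP-FLuc C. elegans, measured by laser cytometry (488 nm) at day 0, 3 and 7. Ten L1 worms per well were incubated 7 days at 21 °C with compounds and bacterial capsules in S medium.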
Setting [12] is: measured here: PEO1 parental Z-AUC.

Phenylethanolamine N-methyltransferase (Homo sapiens), sequence (P11086 whole entry, looked up): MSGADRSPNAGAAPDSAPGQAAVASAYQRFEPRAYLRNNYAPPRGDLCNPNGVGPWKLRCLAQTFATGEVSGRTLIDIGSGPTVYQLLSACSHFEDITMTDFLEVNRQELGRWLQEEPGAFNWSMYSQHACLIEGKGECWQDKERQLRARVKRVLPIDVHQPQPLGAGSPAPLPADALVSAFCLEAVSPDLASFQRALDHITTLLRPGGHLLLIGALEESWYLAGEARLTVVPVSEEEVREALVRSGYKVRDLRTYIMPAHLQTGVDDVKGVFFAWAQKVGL
Catechol O-methyltransferase (Homo sapiens), sequence (P21964 whole entry, looked up): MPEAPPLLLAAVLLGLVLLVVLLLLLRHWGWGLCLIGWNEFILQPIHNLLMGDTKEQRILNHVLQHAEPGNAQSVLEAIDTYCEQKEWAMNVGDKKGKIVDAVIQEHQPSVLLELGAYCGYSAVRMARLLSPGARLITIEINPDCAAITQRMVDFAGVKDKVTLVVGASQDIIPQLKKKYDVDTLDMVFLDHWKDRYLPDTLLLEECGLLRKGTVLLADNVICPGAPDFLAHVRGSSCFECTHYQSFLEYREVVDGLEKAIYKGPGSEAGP
Glutathione peroxidase 1 (Homo sapiens), sequence (P07203 whole entry, looked up): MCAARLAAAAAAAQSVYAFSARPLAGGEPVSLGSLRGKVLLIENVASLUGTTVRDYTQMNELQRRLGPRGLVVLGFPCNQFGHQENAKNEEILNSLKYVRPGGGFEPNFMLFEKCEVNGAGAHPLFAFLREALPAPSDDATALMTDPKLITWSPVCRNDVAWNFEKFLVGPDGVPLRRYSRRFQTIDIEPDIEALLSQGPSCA
Nicotinamide N-methyltransferase (Homo sapiens), sequence (P40261 whole entry, looked up): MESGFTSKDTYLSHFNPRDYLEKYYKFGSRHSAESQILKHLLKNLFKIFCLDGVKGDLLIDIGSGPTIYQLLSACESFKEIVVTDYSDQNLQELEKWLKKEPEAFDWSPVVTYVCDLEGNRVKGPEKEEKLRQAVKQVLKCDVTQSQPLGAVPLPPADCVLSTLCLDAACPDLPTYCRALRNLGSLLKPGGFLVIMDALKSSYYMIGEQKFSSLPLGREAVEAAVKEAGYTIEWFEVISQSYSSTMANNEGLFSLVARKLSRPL
Phospholipid hydroperoxide glutathione peroxidase GPX4 (Homo sapiens), sequence (P36969 whole entry, looked up): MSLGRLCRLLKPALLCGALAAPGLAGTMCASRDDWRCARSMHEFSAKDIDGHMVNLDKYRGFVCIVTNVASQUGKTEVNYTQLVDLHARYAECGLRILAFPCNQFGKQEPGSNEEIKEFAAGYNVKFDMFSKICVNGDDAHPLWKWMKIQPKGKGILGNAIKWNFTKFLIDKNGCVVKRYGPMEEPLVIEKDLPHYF

Turning to `CCCS(=O)(=O)c1nc(NC2CC2)cc(-c2ccc3c(ccn3C3CC(C)(C)NC(C)(C)C3)c2)n1`, the Potency was 2.48 µM (active) in [1] and 2.21 µM (active) in experiment [2]. Further, the activity in experiment [3] is -4.11%; in [5], -12%; in experiment [6] it was -6.24%. The activity change, negative = inhibition in [4] amounted to 1.84% [at 19.1 µM]. The Potency entry in experiment [7] and in [8] was “inactive” in each case.

Consider `O=c1c(-c2ccc(O)cc2)coc2cc(O[C@@H]3O[C@H](CO)[C@@H](O)[C@H](O)[C@H]3O)ccc12`, for which the Potency in experiment [1] and in [2] was 16.6 µM (active) throughout. For the same compound, the outcome in experiment [9] was “inactive”. Besides, the Potency result in [7] and in experiment [8] was “inactive” throughout. The Z-AUC in experiment [10] is 1.43 (inactive); in [10] (setting [12]) it was 1.29; in experiment [10] (measured here: PEO4 Z-AUC), 1.57.

For `CC[C@H](NC(=O)[C@H](C)NC)C(=O)N1C[C@@H](O)C[C@H]1Cc1c(-c2[nH]c3cc(F)ccc3c2C[C@@H]2C[C@H](O)CN2C(=O)[C@H](CC)NC(=O)[C@H](C)NC)[nH]c2cc(F)ccc12`, the Potency in [1] was 5.25 µM (active); in experiment [2], 18.6 µM (active). The outcome in [9] was “inactive”.

For `Cc1c(O)cccc1C(=O)NC(CSc1ccccc1)C(O)CN1CC2CCCCC2CC1C(=O)NC(C)(C)C` (configuration not stated), the results for the Potency in experiment [1] and in [2] were 23.5 µM (active) and 20.9 µM (active), respectively.

Take `CC(=O)NCCNc1cc(Cl)nn2c(-c3cccc(S(=O)(=O)N(C)C)c3)c(C)nc12`: the values for the Potency in experiment [1] and in experiment [2] were 7.31 µM (active) and 4.61 µM (active), respectively. Besides, the Potency entry in [7] was “inactive”.

For `CCN1/C(=C/C(C)=O)Sc2ccc(OC(C)=O)cc21`, the results for the Potency in [1] and in [2] were 16.4 µM (active) and 20.6 µM (active), respectively. The Potency result in [7] is “inactive”.

In the case of `O=Nc1c(-c2c(O)[nH]c3ccc(F)cc23)[nH]c2ccccc12`, the Potency in experiment [1] was 1.84 µM (active); in [2], 2.06 µM (active). The Potency result in experiment [7] was “inactive”.

As to `Cc1ccc([C@@H]2O[C@H](CO)[C@@H](O)[C@H](O)[C@H]2O)cc1Cc1ccc(-c2ccc(F)cc2)s1`, the Potency in experiment [1] was 23.5 µM (active); in [2] it was 20.9 µM (active). Further, the Potency entry in experiment [7] and in experiment [8] was “inactive” each time. The Z-AUC was -0.931 (inactive) in experiment [10], -1.18 in experiment [10] (setting [12]) and -1.2 in experiment [10] (measured here: PEO4 Z-AUC).

`Oc1cccc(Nc2ccnc3[nH]c4ccccc4c23)c1`: the results for the Potency in [1], in [2] and in experiment [4] were 4.11 µM (active), 4.11 µM (active) and 48.2 µM (active), respectively. The figures for the activity in experiment [3], in experiment [5] and in [6] were -17.6%, -74.1% and -25.8%, respectively. In experiment [7], the Potency result was “inactive”.

As to `O=C(CCCCCCNC(=O)c1cnc(N(c2ccccc2)c2ccccc2Cl)nc1)NO`, the Potency in [1] was 2.63 µM (active); in experiment [2], 2.09 µM (active). The outcome in experiment [9] was “inactive”. The Potency entry in experiment [7] and in [8] was “inactive” throughout. Also, the Z-AUC in [10] is 0.102 (inactive); in experiment [10] (setting [12]), -0.152; in [10] (measured here: PEO4 Z-AUC) it was -0.286.

In the case of `Cc1cn(C2C[C@H](O)[C@@H](CO)O2)c(=O)[nH]c1=O` (some centres not stated), the Potency result in [1] and in [2] was “inactive” in each case.

For `O=C(/C=C/c1ccc2ccccc2n1)c1ccncc1`, the Potency in experiment [1] is 3.66 µM (active); in experiment [2] it was 4.11 µM (active). Further, the Potency result in experiment [7] was “inactive”.

`Nc1ccc(F)cc1NC(=O)c1ccc(CNC(=O)/C=C/c2cccnc2)cc1`: the Potency in [1] is 1.05 µM (active); in experiment [2] it was 1.18 µM (active). Besides, the outcome in [9] was “inactive”. The Potency result in experiment [11], in experiment [7] and in experiment [8] was “inactive” throughout. Moreover, the Z-AUC in [10] is -1.13 (inactive); in experiment [10] (setting [12]), -0.9; in experiment [10] (measured here: PEO4 Z-AUC), -0.779.

In the case of `C[C@]12CCCN1CC1=NNC(=O)c3cc(F)cc4[nH]c2c1c34`, the figures for the Potency in [1] and in experiment [2] were 10.5 µM (active) and 3.72 µM (active), respectively. In addition, the outcome in [9] is “inactive”. The Potency entry in [11], in experiment [7] and in experiment [8] was “inactive” throughout. The Z-AUC is -0.827 (inactive) in experiment [10], -0.713 in [10] (setting [12]) and 0.783 in experiment [10] (measured here: PEO4 Z-AUC).

In the case of `CC[C@]12C=CCN3CC[C@@]4(c5cc([C@@]6(C(=O)OC)CC7C[C@@H](C(C)(F)F)CN(Cc8c6[nH]c6ccccc86)C7)c(OC)cc5N(C)[C@H]4[C@@](O)(C(=O)OC)[C@@H]1OC(C)=O)[C@@H]32` (some centres not stated), the Potency in experiment [1] is 0.263 µM (active); in experiment [2], 0.186 µM (active).

Regarding `O=C1NC(=O)/C(=C\c2ccc(-c3ccc(F)cc3O)o2)S1`, the Potency in experiment [1] is 13 µM (active); in experiment [2], 11.6 µM (active).

Turning to `[2H]C([2H])([2H])C(O)([C@@H](C)/C=C/[C@@H](C)[C@H]1CC[C@H]2/C(=C/C=C3C[C@@H](O)C[C@H](O)C3)CCC[C@]12C)C([2H])([2H])[2H]`, the Potency entry in experiment [1], in [2], in experiment [7] and in experiment [8] was “inactive” throughout. Besides, the Z-AUC was 1.18 (inactive) in experiment [10], 0.263 in [10] (setting [12]) and 0.327 in experiment [10] (measured here: PEO4 Z-AUC).

On to `[N-]=[N+]=N[C@]1(CO)O[C@@H](n2ccc(N)nc2=O)[C@@H](O)[C@@H]1O`, for which the values for the Potency in [1] and in experiment [2] were 5.17 µM (active) and 3.66 µM (active), respectively. Also, in [9], the outcome was “inactive”.

For `COc1cc2c(NC3CCN(C)CC3)nc(N3CCCN(C)CC3)nc2cc1OCCCN(C)C`, the Potency result in experiment [1], in [2] and in [7] was “inactive” throughout. Moreover, the figures for the activity in experiment [3], in experiment [5] and in experiment [6] were 3.04%, -9.37% and -4.66%, respectively. Besides, the activity change, negative = inhibition in experiment [4] was found to be 3.96%. Besides, the Potency in [8] was 18 µM (active). The Z-AUC is -0.893 (inactive) in experiment [10], -0.915 in [10] (setting [12]) and -1.6 in experiment [10] (measured here: PEO4 Z-AUC).

Regarding `NCCCC[C@H](NC(=O)[C@@H](NC(=O)[C@H](Cc1c[nH]c2ccccc12)NC(=O)[C@H](CCCCN)NC(=O)[C@H](CCCCN)NC(=O)[C@H](Cc1c[nH]c2ccccc12)NC(=O)[C@H](Cc1c[nH]c2ccccc12)NC(=O)[C@H](CCCCN)NC(=O)[C@@H](N)CCCCN)C(c1ccccc1)c1ccccc1)C(N)=O` (H-KKWWKKW[Dip]K-NH2), the figures for the Potency in [1] and in [2] were 13.2 µM (active) and 20.9 µM (active), respectively. The Potency entry in experiment [7] and in experiment [8] was “inactive” throughout. Moreover, the Z-AUC in [10] is 0.988 (inactive); in [10] (setting [12]) it was 0.826; in experiment [10] (measured here: PEO4 Z-AUC), 0.857.

Consider `CCN1CCN(c2ccc(Nc3ccc(-c4ccc(C(N)=O)cc4)n4ncnc34)cc2)CC1`, for which the Potency is 9.2 µM (active) in experiment [1] and 7.31 µM (active) in experiment [2]. For the same compound, the values for the activity in [3], in experiment [5] and in experiment [6] were -0.444%, -65.3% and -8.41%, respectively. Also, the activity change, negative = inhibition in [4] was 0%. For the same compound, the Potency result in experiment [7] is “inactive”.

As to `C=CC(C)(/C=C/c1ccc(O)cc1)CCC=C(C)C` (configuration not stated), the Potency in experiment [1] was 20.6 µM (active); in [2], 18.4 µM (active). Besides, the Potency result in experiment [7] is “inactive”.
